# Screens deposited in PubChem by National Center for Advancing Translational Sciences (NCATS).
# Cruzain inh noDet: cruzain (T. cruzi) inhibition without detergent; purified cruzain, Z-FR-AMC fluorescence, no detergent; Potency, µM, usual class: inhibitors; 200,000 tested, 2.3% active; AID 1476; note: nearly all actives have a fitted effect of over 40% in size
# Target sequence (P25779 123-467 limits assumed): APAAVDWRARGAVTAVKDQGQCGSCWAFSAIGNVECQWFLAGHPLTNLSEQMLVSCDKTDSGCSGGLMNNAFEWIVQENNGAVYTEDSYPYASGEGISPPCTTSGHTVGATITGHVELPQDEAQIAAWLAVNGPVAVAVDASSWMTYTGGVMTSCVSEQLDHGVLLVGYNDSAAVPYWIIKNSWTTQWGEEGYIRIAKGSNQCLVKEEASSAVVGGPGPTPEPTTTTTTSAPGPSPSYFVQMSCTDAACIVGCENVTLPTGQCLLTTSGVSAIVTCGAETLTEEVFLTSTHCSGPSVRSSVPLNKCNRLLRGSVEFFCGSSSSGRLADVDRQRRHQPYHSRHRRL
#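 Purified cruzain at 1.5 nM, pre-incubated 15 min with compound at room temperature in 100 mM sodium acetate pH 5.5, 5 mM DTT, 0.00005% Triton X-100. Reaction started with 2 uM Z-FR-AMC; AMC fluorescence increase over 60 s gives rate.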
# Cruzain Triton: cruzain (T. cruzi) inhibition with detergent | P25779 | purified cruzain, Z-FR-AMC fluorescence, 0.01% Triton | Potency, µM, actives largely listed as inhibitors | 200,000 tested, 0.43% active; note: nearly all actives have a fitted effect of over 40% in size
#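 Purified cruzain (1.5 nM final) was preincubated with compounds for 15 min at room temperature in 100 mM sodium acetate pH 5.5, 5 mM DTT, 0.01% Triton X-100. Reaction started with 2 uM Z-FR-AMC; AMC fluorescence change over 60 s gave activity.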
# A number is an active result; 0 = inactive; ? = inconclusive. Compounds with a hit are over-represented: about 2.5% of the library has one in this group of screens. Calls come from the whole dose curve; as a rule, active = well fitted curve in the direction sought with a large enough effect; inconclusive = small, poorly fitted or top-dose-only effect, or another doubt; inactive = no such curve, though single readings can be large; an effect the other way counts as inactive or inconclusive.
SMILES,Cruzain inh noDet,Cruzain Triton
Cc1ccc(-c2cc(-c3ccc(Cl)cc3)c(C#N)c(N)n2)o1,?,0
Cc1ccc(-c2nc(C)c(CCNC(=O)c3cccs3)s2)cc1,0,0
Cc1c(-c2nsc(NC(=O)c3cccs3)n2)nnn1-c1ccc(F)cc1,?,0
COc1cc(C(=O)Nc2nc(-c3ccc(Cl)cc3)c(C)s2)ccc1OCC(=O)Nc1ccc(F)cc1,15.8µM,0
CC1(C)Cc2c(C#N)c(SCC(=O)c3ccccc3)nc(N3CCOCC3)c2CS1,25.1µM,0
Cc1ccccc1CN1C(=O)c2ccccc2Sc2ccc(C(=O)NCc3cccs3)cc21,?,0
CCOC(=O)c1ccc(N2CCN(c3ccccc3F)CC2)c(NC(=O)Nc2ccccc2)c1,?,0
O=C(CCOc1ccccc1)N(Cc1cccnc1)c1nc2c(F)cc(F)cc2s1,0,0
COc1ccccc1NC(=O)CSc1nc2nccnc2c(=O)n1CCc1c[nH]c2ccccc12,0,0
COc1ccc(C2CC(=O)c3cnc4c(-c5ccccc5)c(C)nn4c3C2)cc1OC (stereo not given),0,0
CSCC[C@H](NC(=O)COc1ccc(Cl)cc1)c1nc2ccccc2[nH]1,12.6µM,7.08µM
CCn1nnc(NC(=O)c2ccc(-c3ccc(Cl)cc3)o2)n1,0,0
C=CCOC(=O)C1=C(C)NC(SCC(=O)Nc2ccc(C)c(Cl)c2)=C(C#N)C1c1ccco1 (stereo not given),10µM,0
COc1ccc(NC(=O)c2nc(S(C)(=O)=O)ncc2N(Cc2ccc(C)cc2)Cc2ccco2)cc1Cl,10µM,0
CCCCSc1nnc(-c2ccc(C)cc2)c2ccccc12,0,0
CCc1ccccc1Nc1nn2c(=O)c3ccc(C(=O)NCc4ccccc4OC)cc3nc2s1,13µM,0
CCSc1n[nH]c2nc3c(c(=O)n12)C1(CCCC1)Cc1ccccc1-3,?,0
O=C(NCc1ccc(F)cc1)c1cnc(N2CCCCC2)c2ccccc12,0,0
Cc1cccn2c(=O)c3cc(C(=O)NCCc4ccccc4)c(=N)n(CCCn4ccnc4)c3nc12,?,0
CCOC(=O)C1=C(N)n2c(s/c(=C/c3ccccc3)c2=O)=C(C(=O)OCC)C1c1ccccc1 (stereo not given),0,0
Cc1onc(-c2c(F)cccc2Cl)c1C(=O)Nc1sc2c(c1C#N)CCC(C(C)(C)C)C2 (stereo not given),10µM,0
N#Cc1c(NC(=O)Cn2cnc3ccccc3c2=O)oc(-c2ccccc2)c1-c1ccccc1,25.1µM,0
CCOC(=O)c1ccc(NC(=O)CSc2nc3ccccc3c(=O)n2CCNC(C)=O)cc1,0,0
CC(C)C(=O)NCCc1nc2ccccc2n1CCOc1ccccc1,0,0
O=C(CSc1ncnc2c1oc1ccccc12)Nc1cccc(Cl)c1,0,0
SMILES,Cruzain inh noDet,Cruzain Triton
CCOC(=O)N1CCc2c(sc3c2c(=O)n(Cc2ccccc2)c(=O)n3CC(=O)Nc2cccc(CC)c2)C1,0,0
Cc1ccc(S(=O)(=O)N2CCCOC2CNC(=O)C(=O)NCCc2c[nH]c3ccccc23)cc1 (stereo not given),?,0
C=CCn1c(=O)c2ccc(C(=O)NCc3ccccc3)cc2n(Cc2ccc(Cl)cc2)c1=O,0,0
C=Cc1ccc(Cn2c(C(=O)O)c(CNCc3ccccc3)c3ccc(C)cc32)cc1,0,0
O=C(NCc1cccc(Cl)c1)c1cc2c(s1)-c1ccccc1SC2,25µM,0
Cc1ccccc1-n1c(SCC(=O)N/N=C/c2c(C)nn(-c3ccccc3)c2C)nc2ccccc2c1=O,?,0
CCn1c(NC(=O)Nc2cccc(C)c2C)cc2sccc21,25µM,0
COc1ccc(C(=O)Nc2cc(Cl)cc(Cl)c2)c(OC)n1,13µM,0
CCc1ccc(-c2nc(CSCC(=O)NCc3ccc(C)cc3)c(C)o2)cc1,0,0
Cc1ccccc1NC(=O)Cn1c(=O)n(Cc2ccc3c(c2)OCO3)c(=O)c2ccccc21,0,0
CC(C)(C)c1ccc(CN(Cc2ccco2)c2cnc(S(C)(=O)=O)nc2C(=O)Nc2ccc(F)cc2)cc1,7.94µM,0
CCCC(=O)NCCc1nc2ccccc2n1CCC,?,0
O=C1N=C(c2ccccc2)S/C1=C\c1cccs1,20µM,0
Cc1c(C(=O)NCc2ccccc2Cl)sc2ncnc(N(C)C3CCCCC3)c12,0,0
Cc1ccc(Cl)cc1NC(=O)C(Cc1ccccc1)NS(=O)(=O)c1cccc2nsnc12 (stereo not given),25.1µM,0
Cc1c(C)n(Cc2ccccc2)c2ccc(C(=O)NCc3ccc(OC(C)C)cc3)cc12,25.1µM,0
Cc1nn(CCC(=O)NCc2cccc(Br)c2)c(=O)c2nn(-c3ccccc3)c(C)c12,0,0
CC(C)[C@H](NC(=O)c1ccccc1)C(=O)OCc1nc2scc(-c3ccccc3)c2c(=O)[nH]1,?,0
COc1ccc(-n2c3c(c(=O)[nH]c2=O)C(NC(C)=O)(C(F)(F)F)C(=O)N3)cc1 (stereo not given),0,0
COc1ccc(CNC(=O)c2nc(Cn3nc(C)c(Br)c3C)no2)cc1OC,0,0
O=S(=O)(CCc1ccccc1)c1nc2ccccc2s1,0,0
CCOC(=O)c1ccccc1NC(=O)CCc1nc(-c2ccc(C)cc2)no1,0,0
Cc1nn(-c2ccccc2)c2sc(C(=O)Nc3ccc(Br)cc3)cc12,0,0
COc1ccc(CNC(=O)c2cc(Nc3ccc(C)cc3C)nc3ccccc23)cc1,0,0
O=C(Nc1ccc(-c2cn3ccccc3n2)cc1)c1ccc(Cl)cc1,13µM,0
SMILES,Cruzain inh noDet,Cruzain Triton
O=C(COc1ccccc1)Nc1nc2ccccc2[nH]1,0,0
O=c1c2ccccc2nc(SCc2nc(-c3ccccc3)no2)n1-c1ccc(F)cc1,25µM,0
CC(C)c1ccc(C2N3CCCN23)cc1 (stereo not given),0,0
CCCC(=O)NCC(c1ccc2c(c1)OCO2)N1CCN(c2ccc(F)cc2)CC1 (stereo not given),0,0
COc1cccc(NC(=O)C(Sc2nnc3ccccn23)c2ccccc2)c1 (stereo not given),0,0
Cn1cnc(S(=O)(=O)N2CCC(C(=O)N3CCN(c4ccccc4F)CC3)CC2)c1,0,0
CC1CCN(S(=O)(=O)c2ccc(NC(=O)N3c4ccccc4Sc4ccccc43)cc2)CC1,12.6µM,0
COc1ccccc1[C@H]1C(c2cccc(Cl)c2)=NN(c2ccccc2)[C@@H]1CO,?,0
CC(C)C1O[C@H](/C=C\c2ccccc2)OCC1(C)C (stereo not given in full),0,0
O=C(CCCCn1c(=O)c2ccccc2n(Cc2ccccc2Cl)c1=O)NCCc1ccccc1,0,0
CC(C)(C)c1ccc(C(=O)Nc2ccc(C(=O)OCc3cc(=O)n4ccsc4n3)cc2)cc1,0,0
O=C(CCSCc1ccccc1Cl)NCCc1ccccc1,0,0
COc1ccc(NS(=O)(=O)c2ccc(-n3nnc4ccccc43)c([N+](=O)[O-])c2)cc1,?,0
Cc1ccc2nc(NC(=O)c3ccc(-c4nc5ccccc5s4)s3)sc2c1,4µM,0
Cc1cc(NC(=O)CNC(=O)C2CCCCC2)no1,0,0
COc1cccc(Nc2nc(-c3ccc(O)cc3)cs2)c1,0,0
Cc1ccccc1NC(=O)/C(C#N)=C/c1ccc(Cl)cc1Cl,0,0
CCN1CCN(c2oc(/C=C/c3ccccc3OC)nc2C#N)CC1,32µM,0
O=c1oc2c(CN3CCOCC3)c(O)ccc2c2c1CCCC2,?,28µM
